# Source: PubChem BioAssay AID686979 (National Center for Advancing Translational Sciences (NCATS), 2013)
# Out of some 420,000 compounds screened, about 50,000 (12%) were called active. Not shown: some 26% with an inconclusive outcome. What follows is part of a selection rich in actives, with near analogues and random picks from the rest. Unmarked numbers belong to inactive results. The call rests on the fitted dose curve; in most records, active means well fitted inhibition curve with a large enough effect; inconclusive means small, poorly fitted or top-dose-only effect; inactive means flat fitted curve, though single readings scatter.
# Test: qHTS for Inhibitors of human tyrosyl-DNA phosphodiesterase 1 (TDP1): qHTS in cells in presence of CPT; further: nearly all actives have a fitted effect of over 55% in size
# Settings: chicken DT40 Tdp1-/-;hTDP1 cells + 20 nM CPT, ATP luminescence, 48 h; series mostly up to 46.2 µM; activity change, negative = growth inhibition: at the top concentration
# How it was run: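 Chicken DT40 Tdp1-/- cells complemented with human TDP1, 400 cells/well, exposed to compounds plus 20 nM camptothecin for at least 48 h at 37 C; viability read as ATP content by CellTiter-Glo luminescence.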
# On the % scale 0 is the no-effect control and ±100 the full control effect; potency means the concentration at half of the fitted maximal effect.
SMILES,"activity change, negative = growth inhibition [%]",Potency
CC(=O)c1ccc(OC(=O)N2CCOCC2)cc1,-5.46,
CCOc1ccccc1C1CC(c2cccc(NS(C)(=O)=O)c2)=NN1C(=O)c1ccccc1 (stereo not given),-6.18,
Cc1ccc(N(CC(=O)NCc2ccc(Cl)cc2)S(=O)(=O)N(C)C)cc1,-2.04,
C[C@H]1CCC(=O)N([C@H](CSc2ccccc2)Cc2ccccc2)CC1,-13.2,
Cc1c(C(=O)N2CCOCC2)[nH]c2ccc(OCc3ccccc3)cc12,-21.9,
Cc1ccc2c(C)c(C(=O)N(C)Cc3ccncn3)oc2c1C,-21.4,
O=C1NN(c2ccccc2)C(=O)/C1=C/c1ccc(-c2cccc(C(=O)O)c2)o1,-25.8,
CCCCS(=O)(=O)c1oc(-c2cccs2)nc1S(=O)(=O)c1ccccc1,,0.82 µM (active)
CC(=O)Nc1ccc(/C=N/NC(=O)c2cccs2)cc1,-3.1,
CC12CCCCC1=CC(=O)CC2 (stereo not given),7.55,
O=C(CN1CCN(S(=O)(=O)c2cc(Cl)ccc2Cl)CC1)c1ccc(O)c(O)c1,,9.2 µM (active)
O=C(O)CCCN1C(=O)C2C3c4ccccc4C(c4ccccc43)[C@@H]2C1=O (stereo not given in full),36.8,
O=C(O)c1[nH]c2ccccc2c1C(c1cccc(O)c1)c1c(C(=O)O)[nH]c2ccccc12,-4.46,
Cc1nn(-c2ccccc2)c(C)c1NC(=O)COc1ccc(Cl)cc1Cl,,16.4 µM (active)
COc1cc(C(=O)NCC(c2ccc(Cl)cc2)N2CCOCC2)cc(OC)c1OC (stereo not given),,16.4 µM (active)
Nc1ccc2nn(-c3ccc(Cl)cc3)nc2c1,,6.51 µM (active)
Nc1cc(=O)n(Cc2ccccc2)c(=O)n1Cc1ccccc1,-10.3,
Cc1ccc(S(=O)(=O)N2CCN(C(=O)c3ccc(-n4cncn4)c([N+](=O)[O-])c3)CC2)cc1,-28.2,
CCOc1ccc(OCC)c(-c2c(=O)n(OCc3ccc(Cl)cc3)c3ccccc3[n+]2[O-])c1,,7.31 µM (active)
Cc1onc(NC(=O)c2ccc([N+](=O)[O-])o2)c1Br,-19.5,
COc1ccc(C(C)NC(=O)C2CCCC2)cc1 (stereo not given),28,
COc1cccc(NC(=O)C2CCN(c3cc(C)nc4c(-c5ccc(Cl)cc5)c(C)nn34)CC2)c1,-3.96,
CC1CCc2c(c3ccccc3[nH]c2=O)O1 (stereo not given),1.58,
CCN1/C(=C/c2ccc3ccc(C)cc3[n+]2CC)Sc2ccccc21,,2.06 µM (active)
O=C(/C=C/c1ccccc1)Nc1nnc(SCC(=O)c2ccc3ccccc3c2)s1,-27.6,

SMILES,"activity change, negative = growth inhibition [%]",Potency
C=CC[C@@H](CC(=O)NCCO)C(=O)N[C@H](C)COC(=O)[C@@H](CC=C)CC(=O)OC(C)(C)C,-17.2,
CC(C)=CCN1CCC2(CCc3ccccc32)CC1,,11.6 µM (active)
COc1ccc(NC(=O)CCS(=O)(=O)c2cc3c(cc2Cl)NC(=O)CO3)cc1OC,-12.9,
CCCCN(C(=O)/C=C/c1ccco1)c1c(N)n(CC(C)C)c(=O)[nH]c1=O,6.51,
COc1ccc(/C=C(\NC(=O)c2ccc(OCC(C)C)cc2)C(=O)OCc2ccco2)cc1,,20.6 µM (active)
COc1ccc(C(=O)NC2CC2)cc1OC1CCN(Cc2cnn(C)c2)CC1,-4.23,
Cc1cccc(C(=O)c2cccc(C)c2)c1,-27.9,
CNS(=O)(=O)c1ccc(N2CCCC2=O)c([N+](=O)[O-])c1,21.4,
Cn1c(CCc2ccccc2)nnc1SCC(N)=O,-1.76,
Cc1cc(C)n2nc(SCC(N)=O)nc2n1,1.04,
CCCCNC(=O)Cn1nc(C)c(S(=O)(=O)N2CCOCC2)c1C,-16.1,
Cc1ccc2[nH]c(=O)c(CC=C(Cl)Cl)c(C)c2c1,-6,
CN(CC(=O)NCc1ccc2c(c1)OCO2)CC(=O)Nc1ccc(F)c(F)c1F,-7.17,
COC(=O)c1ccc(CN2C(=O)NC(c3ccccc3)(c3ccccc3)C2=O)o1,-4.55,
CC(=O)Nc1ccc(NC(=O)COc2ccc(S(=O)(=O)NC(C)c3ccccc3)cc2)cc1 (stereo not given),-5.71,
CCCCOC(=O)c1ccc(N2C(=O)CC(N3CCN(C/C=C/c4ccccc4)CC3)C2=O)cc1 (stereo not given),-15.8,
Cc1cc(C)c(NC(=O)CSc2nc3nccnc3c(=O)n2CCc2c[nH]c3ccccc23)c(C)c1,7.65,
CSCCC(NC(=O)COc1ccccc1)C(=O)N1CCN(c2cccc(C(F)(F)F)c2)CC1 (stereo not given),,16.4 µM (active)
CC(C)Oc1ccc(C(CC(=O)N2CCOCC2)C(C)C)cc1 (stereo not given),-3.05,
CN(C)c1ccc(/C=c2\[nH]c(=O)/c(=C/c3ccc(N(C)C)cc3)[nH]c2=O)cc1,-29.3,
Cc1cc(NCc2cccnc2)no1,-0.255,
CCCCCNC(=O)c1cccnc1SCC(=O)Nc1ccccc1OC,-16.8,
O=C(CN1CCN(c2ncccn2)CC1)Nc1ccccc1C(F)(F)F,-23.1,
C[n+]1cc(-c2ccccc2)oc1-c1ccccc1,-0.284,
Cc1ccc(Sc2cc(C(=O)c3ccccc3C(=O)O)ccc2[N+](=O)[O-])cc1,-8.99,
